Data taken from the supplement of paper PMC10849652.
Of roughly 8,800 targets only a part is listed; those with a hit were picked by preference. About 0.5% of all pairs of compound and target were hits.

Assays:
Test in all cases: log2 fold change, soluble protein after heating vs DMSO (PISA); higher = thermal stabilisation; K562 lysate, 10 uM; active = over 0.2 and 3.5 SD of the protein, either way, in both replicates (recomputed)
nilotinib = compound: Cc1cn(-c2cc(NC(=O)c3ccc(C)c(Nc4nccc(-c5cccnc5)n4)c3)cc(C(F)(F)F)c2)cn1 [nilotinib]
Outline: (§1)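 K562 pellets were dounce-homogenised in PBS pH 7.4 containing 1 mM MgCl2, and the crude extract, at 1 mg/mL protein, was exposed to 10 μM compound for 30 min. Aliquots were heated for 3 min across 48°C-58°C, pooled, brought to 0.5% NP-40 at 4°C and spun at 21,000xg for 90 min, with the supernatant taken as soluble protein. TMTpro 16plex LC-MS/MS with equalised channel sums quantified that protein. Values are log-two fold changes in thermal stability relative to solvent controls, taken from duplicates.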

[1] = compound: Cc1nc(Nc2n[nH]c3c2CN(C(=O)N[C@H](CN(C)C)c2ccccc2)C3(C)C)c2sccc2n1
Outline: as §1

dasatinib = compound: Cc1nc(Nc2ncc(C(=O)Nc3c(C)cccc3Cl)s2)cc(N2CCN(CCO)CC2)n1 [dasatinib]
Outline: as §1

[2] = compound: Cc1ncc(-c2ccnc(Nc3ccc(S(C)(=O)=O)cc3)n2)n1C(C)C
Outline: as §1

[3] = compound: Cn1cc(-c2ccc3c(c2)CCN3C(=O)Cc2cccc(C(F)(F)F)c2)c2c(N)ncnc21
Outline: as §1

quisinostat = compound: Cn1cc(CNCC2CCN(c3ncc(C(=O)NO)cn3)CC2)c2ccccc21 [quisinostat]
Outline: as §1

tipifarnib = compound: Cn1cncc1[C@@](N)(c1ccc(Cl)cc1)c1ccc2c(c1)c(-c1cccc(Cl)c1)cc(=O)n2C [tipifarnib]
Outline: as §1

[4] = compound: NC(=O)Nc1cc(-c2cccc(F)c2)sc1C(=O)N[C@H]1CCCNC1
Outline: as §1

[5] = compound: NC(=O)c1cnc(N[C@@H]2CCCC[C@@H]2N)nc1Nc1cccc(-n2nccn2)c1
Outline: as §1

[6] = compound: NC1(c2ccc(-c3nc4ccn5c(=O)[nH]nc5c4cc3-c3ccccc3)cc2)CCC1
Outline: as §1

[7] = compound: NCC(=O)Nc1ccc(-n2nc(C(F)(F)F)cc2-c2ccc3c(ccc4ccccc43)c2)cc1
Outline: as §1

vorinostat = compound: O=C(CCCCCCC(=O)Nc1ccccc1)NO [vorinostat]
Outline: as §1

silmitasertib = compound: O=C(O)c1ccc2c(c1)nc(Nc1cccc(Cl)c1)c1ccncc12 [silmitasertib]
Outline: as §1

[8] = compound: O=C1NC(=O)C(c2cnc3ccccn23)=C1c1cn2c3c(cc(F)cc13)CN(C(=O)N1CCCCC1)CC2
Outline: as §1

entospletinib = compound: c1cn2cc(-c3ccc4cn[nH]c4c3)nc(Nc3ccc(N4CCOCC4)cc3)c2n1 [entospletinib]
Outline: as §1

Measured: log2 fold change

KLC1 isoform 6 (UniProt Q07866)
Chain of UniProt Q07866 (Q07866 whole entry, looked up): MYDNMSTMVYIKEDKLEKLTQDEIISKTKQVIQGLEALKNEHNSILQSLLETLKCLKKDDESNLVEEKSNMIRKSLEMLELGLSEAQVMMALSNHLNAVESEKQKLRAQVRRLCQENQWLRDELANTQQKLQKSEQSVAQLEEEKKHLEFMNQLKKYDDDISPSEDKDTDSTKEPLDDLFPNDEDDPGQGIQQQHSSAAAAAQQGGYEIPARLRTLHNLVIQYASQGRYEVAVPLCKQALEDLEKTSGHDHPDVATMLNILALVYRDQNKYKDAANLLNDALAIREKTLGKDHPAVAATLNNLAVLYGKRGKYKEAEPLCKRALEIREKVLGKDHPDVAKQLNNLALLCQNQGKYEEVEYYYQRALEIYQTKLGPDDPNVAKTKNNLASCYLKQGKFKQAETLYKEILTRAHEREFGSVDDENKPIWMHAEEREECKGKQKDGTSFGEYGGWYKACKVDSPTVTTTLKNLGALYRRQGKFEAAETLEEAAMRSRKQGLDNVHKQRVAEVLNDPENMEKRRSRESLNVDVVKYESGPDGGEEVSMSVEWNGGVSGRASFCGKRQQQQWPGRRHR
active: vorinostat -0.231
inactive: nilotinib 0.009 | [1] -0.017 | dasatinib -0.021 | [2] -0.009 | [3] 0.009 | quisinostat -0.014 | tipifarnib -0.005 | [4] -0.014 | [5] 0.002 | [6] 0.017 | [7] 0.024 | silmitasertib -0.004 | [8] -0.034 | entospletinib 0.013

MBD2 (UniProt Q9UBB5)
Chain of UniProt Q9UBB5 (Q9UBB5 whole entry, looked up): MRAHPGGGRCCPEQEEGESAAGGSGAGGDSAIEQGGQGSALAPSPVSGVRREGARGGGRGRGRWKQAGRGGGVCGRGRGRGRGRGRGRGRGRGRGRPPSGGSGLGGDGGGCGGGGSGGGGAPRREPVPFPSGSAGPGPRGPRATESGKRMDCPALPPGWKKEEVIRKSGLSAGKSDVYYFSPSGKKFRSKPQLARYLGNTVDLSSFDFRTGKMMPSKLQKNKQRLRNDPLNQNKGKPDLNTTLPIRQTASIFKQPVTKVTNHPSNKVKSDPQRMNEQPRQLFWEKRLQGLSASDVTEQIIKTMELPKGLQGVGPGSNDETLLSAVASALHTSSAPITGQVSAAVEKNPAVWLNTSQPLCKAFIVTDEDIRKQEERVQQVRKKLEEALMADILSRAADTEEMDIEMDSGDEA
inactive: nilotinib 0.012 | [1] 0.007 | dasatinib -0.039 | [2] 0 | [3] 0.069 | quisinostat -0.014 | tipifarnib -0.011 | [4] -0.009 | [5] -0.003 | [6] 0.024 | [7] 0.018 | silmitasertib 0.017 | [8] -0.022 | entospletinib 0.022
active: vorinostat -0.244

KRAS (UniProt P01116)
inactive: nilotinib 0.034 | [1] -0.014 | dasatinib 0.049 | [2] 0.018 | [3] -0.015 | quisinostat 0.042 | tipifarnib 0.129 | [4] -0.001 | [5] 0.005 | [6] -0.032 | [7] 0.033 | vorinostat 0.129 | silmitasertib 0.022 | [8] -0.072 | entospletinib -0.021

KRIT1 (UniProt O00522)
Chain of UniProt O00522 (O00522 whole entry, looked up): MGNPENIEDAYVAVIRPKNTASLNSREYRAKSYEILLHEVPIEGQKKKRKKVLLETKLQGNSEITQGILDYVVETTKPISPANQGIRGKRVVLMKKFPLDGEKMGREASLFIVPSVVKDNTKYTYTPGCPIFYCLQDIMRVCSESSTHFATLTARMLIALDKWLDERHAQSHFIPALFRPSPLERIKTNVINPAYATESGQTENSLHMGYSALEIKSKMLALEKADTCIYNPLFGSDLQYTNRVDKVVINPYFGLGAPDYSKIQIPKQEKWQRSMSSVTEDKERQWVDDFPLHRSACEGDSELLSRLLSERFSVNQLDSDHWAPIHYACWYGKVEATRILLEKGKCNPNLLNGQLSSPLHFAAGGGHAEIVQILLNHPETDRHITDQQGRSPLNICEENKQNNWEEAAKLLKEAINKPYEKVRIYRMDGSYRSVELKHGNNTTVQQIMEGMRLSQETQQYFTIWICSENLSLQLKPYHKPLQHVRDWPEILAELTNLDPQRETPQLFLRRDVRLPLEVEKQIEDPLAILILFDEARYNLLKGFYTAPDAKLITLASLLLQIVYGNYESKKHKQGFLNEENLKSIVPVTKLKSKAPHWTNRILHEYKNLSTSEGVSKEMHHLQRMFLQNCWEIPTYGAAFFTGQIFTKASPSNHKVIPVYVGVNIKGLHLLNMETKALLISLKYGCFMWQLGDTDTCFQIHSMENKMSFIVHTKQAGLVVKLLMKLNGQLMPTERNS
inactive: nilotinib -0.011 | [1] -0.04 | dasatinib 0.027 | [2] 0.041 | [3] -0.048 | quisinostat -0.147 | tipifarnib -0.135 | [4] 0.09 | [5] 0.021 | [6] -0.005 | [7] -0.125 | vorinostat -0.046 | silmitasertib -0.013 | [8] -0.02 | entospletinib 0.012

KLHL36 (UniProt Q8N4N3)
Chain of UniProt Q8N4N3 (Q8N4N3 whole entry, looked up): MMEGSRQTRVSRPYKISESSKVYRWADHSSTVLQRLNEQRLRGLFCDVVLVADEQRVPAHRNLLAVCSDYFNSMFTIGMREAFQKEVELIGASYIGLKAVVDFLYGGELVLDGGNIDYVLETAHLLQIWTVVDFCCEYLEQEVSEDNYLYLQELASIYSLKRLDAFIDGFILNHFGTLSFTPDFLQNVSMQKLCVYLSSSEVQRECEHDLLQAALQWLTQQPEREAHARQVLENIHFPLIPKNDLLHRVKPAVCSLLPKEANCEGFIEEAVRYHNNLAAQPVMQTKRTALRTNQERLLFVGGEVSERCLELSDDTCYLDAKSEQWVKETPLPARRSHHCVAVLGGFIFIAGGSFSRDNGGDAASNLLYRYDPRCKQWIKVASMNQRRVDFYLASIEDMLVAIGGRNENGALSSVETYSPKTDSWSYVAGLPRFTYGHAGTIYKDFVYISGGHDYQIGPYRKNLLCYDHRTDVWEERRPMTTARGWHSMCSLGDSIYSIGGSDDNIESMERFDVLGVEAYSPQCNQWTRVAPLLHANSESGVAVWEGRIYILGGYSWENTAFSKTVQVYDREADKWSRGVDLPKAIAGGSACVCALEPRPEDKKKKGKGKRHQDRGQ
inactive: nilotinib 0.012 | [1] -0.104 | dasatinib -0.021 | [2] 0.027 | [3] 0.049 | quisinostat 0.043 | tipifarnib 0.067 | [4] 0.007 | [5] -0.023 | [6] -0.014 | [7] 0.059 | vorinostat -0.161 | silmitasertib 0.082 | [8] -0.037 | entospletinib -0.006

MLXIP (UniProt Q9HAP2)
Chain of UniProt Q9HAP2 (Q9HAP2 whole entry, looked up): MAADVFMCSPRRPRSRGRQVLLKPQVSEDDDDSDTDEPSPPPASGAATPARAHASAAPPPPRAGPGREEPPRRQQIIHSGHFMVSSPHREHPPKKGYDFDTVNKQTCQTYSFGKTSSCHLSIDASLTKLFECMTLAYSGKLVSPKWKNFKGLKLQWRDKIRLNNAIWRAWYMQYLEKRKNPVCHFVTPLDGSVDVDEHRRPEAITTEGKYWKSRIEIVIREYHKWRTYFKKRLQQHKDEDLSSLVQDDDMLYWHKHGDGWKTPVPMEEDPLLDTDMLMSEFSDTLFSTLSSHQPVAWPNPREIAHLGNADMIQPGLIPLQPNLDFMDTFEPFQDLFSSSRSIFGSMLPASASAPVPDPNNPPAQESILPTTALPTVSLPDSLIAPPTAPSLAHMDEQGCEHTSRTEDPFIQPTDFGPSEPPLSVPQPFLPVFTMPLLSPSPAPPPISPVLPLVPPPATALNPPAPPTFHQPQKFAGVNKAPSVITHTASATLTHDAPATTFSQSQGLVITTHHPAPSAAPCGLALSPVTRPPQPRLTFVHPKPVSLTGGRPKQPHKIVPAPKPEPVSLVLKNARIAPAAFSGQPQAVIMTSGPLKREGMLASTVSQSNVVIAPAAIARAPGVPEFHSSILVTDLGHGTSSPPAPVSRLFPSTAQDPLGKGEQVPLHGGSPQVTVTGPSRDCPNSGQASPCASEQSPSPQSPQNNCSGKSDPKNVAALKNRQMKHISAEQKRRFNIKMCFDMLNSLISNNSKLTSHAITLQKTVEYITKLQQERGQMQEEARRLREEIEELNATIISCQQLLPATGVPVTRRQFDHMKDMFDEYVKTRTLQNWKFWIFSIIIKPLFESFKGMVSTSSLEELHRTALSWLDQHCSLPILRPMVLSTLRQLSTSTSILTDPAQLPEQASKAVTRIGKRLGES
active: vorinostat -0.314
inactive: nilotinib 0.09 | [1] 0.003 | dasatinib -0.068 | [2] 0.003 | [3] 0.02 | quisinostat -0.04 | tipifarnib 0 | [4] 0.082 | [5] -0.01 | [6] -0.028 | [7] 0.037 | silmitasertib 0.026 | [8] 0.079 | entospletinib 0.03

MINDY1 isoform 3 (UniProt Q8N5J2)
Chain of UniProt Q8N5J2 (Q8N5J2 whole entry, looked up): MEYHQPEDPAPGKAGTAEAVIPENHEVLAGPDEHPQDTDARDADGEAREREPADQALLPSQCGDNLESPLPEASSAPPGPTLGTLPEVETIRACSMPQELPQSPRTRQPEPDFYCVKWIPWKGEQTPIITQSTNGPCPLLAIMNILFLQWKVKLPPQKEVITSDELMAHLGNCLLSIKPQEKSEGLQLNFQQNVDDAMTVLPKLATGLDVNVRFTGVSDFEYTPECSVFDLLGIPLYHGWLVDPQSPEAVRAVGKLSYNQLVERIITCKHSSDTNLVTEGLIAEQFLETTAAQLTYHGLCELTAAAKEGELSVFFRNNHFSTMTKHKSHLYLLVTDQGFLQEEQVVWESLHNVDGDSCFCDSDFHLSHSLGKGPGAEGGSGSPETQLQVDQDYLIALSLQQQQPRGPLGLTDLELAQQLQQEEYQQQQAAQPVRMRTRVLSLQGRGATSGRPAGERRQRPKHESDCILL
active: [5] 0.548
inactive: nilotinib -0.03 | [1] 0.154 | dasatinib -0.086 | [2] 0.271 | [3] 0.159 | quisinostat -0.006 | tipifarnib 0.022 | [4] -0.072 | [6] 0.038 | [7] -0.097 | vorinostat -0.186 | silmitasertib 0.144 | [8] 0.166 | entospletinib -0.052

LZTS1 (UniProt Q9Y250)
inactive: nilotinib -0.13 | [1] 0.023 | dasatinib 0.056 | [2] 0.167 | [3] -0.266 | tipifarnib 0.087 | [4] 0.186 | [5] -0.02 | [6] -0.297 | [7] 0.04 | vorinostat 0.101 | silmitasertib -0.143 | [8] 0.121 | entospletinib 0.07
active: quisinostat -1.06

LIMK2 isoform 3 (UniProt P53671)
Chain of UniProt P53671 (P53671 whole entry, looked up): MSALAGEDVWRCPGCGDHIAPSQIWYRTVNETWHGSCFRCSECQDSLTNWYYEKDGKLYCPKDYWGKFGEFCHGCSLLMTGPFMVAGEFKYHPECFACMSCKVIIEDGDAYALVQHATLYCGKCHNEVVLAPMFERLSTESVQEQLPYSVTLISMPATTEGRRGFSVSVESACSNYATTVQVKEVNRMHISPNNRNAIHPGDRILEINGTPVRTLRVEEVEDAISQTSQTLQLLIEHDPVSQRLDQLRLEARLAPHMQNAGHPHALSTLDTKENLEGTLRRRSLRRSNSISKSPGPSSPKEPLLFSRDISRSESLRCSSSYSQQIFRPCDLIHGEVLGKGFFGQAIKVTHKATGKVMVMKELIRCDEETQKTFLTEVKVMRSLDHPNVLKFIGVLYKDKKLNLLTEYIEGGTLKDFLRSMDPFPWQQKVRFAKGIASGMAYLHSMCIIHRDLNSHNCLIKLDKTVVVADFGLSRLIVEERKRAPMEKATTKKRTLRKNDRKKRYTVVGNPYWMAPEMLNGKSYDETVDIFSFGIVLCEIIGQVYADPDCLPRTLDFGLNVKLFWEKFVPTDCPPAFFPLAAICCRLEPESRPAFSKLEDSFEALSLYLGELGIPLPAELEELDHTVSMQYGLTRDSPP
inactive: nilotinib 0.074 | [1] 0.06 | dasatinib -0.126 | [2] 0.07 | [3] -0.099 | quisinostat -0.003 | tipifarnib -0.05 | [4] -0.066 | [5] -0.064 | [6] 0.008 | [7] -0.011 | vorinostat -0.21 | silmitasertib 0.114 | [8] 0.021 | entospletinib -0.055

KLC2 (UniProt Q9H0B6)
Chain of UniProt Q9H0B6 (Q9H0B6 whole entry, looked up): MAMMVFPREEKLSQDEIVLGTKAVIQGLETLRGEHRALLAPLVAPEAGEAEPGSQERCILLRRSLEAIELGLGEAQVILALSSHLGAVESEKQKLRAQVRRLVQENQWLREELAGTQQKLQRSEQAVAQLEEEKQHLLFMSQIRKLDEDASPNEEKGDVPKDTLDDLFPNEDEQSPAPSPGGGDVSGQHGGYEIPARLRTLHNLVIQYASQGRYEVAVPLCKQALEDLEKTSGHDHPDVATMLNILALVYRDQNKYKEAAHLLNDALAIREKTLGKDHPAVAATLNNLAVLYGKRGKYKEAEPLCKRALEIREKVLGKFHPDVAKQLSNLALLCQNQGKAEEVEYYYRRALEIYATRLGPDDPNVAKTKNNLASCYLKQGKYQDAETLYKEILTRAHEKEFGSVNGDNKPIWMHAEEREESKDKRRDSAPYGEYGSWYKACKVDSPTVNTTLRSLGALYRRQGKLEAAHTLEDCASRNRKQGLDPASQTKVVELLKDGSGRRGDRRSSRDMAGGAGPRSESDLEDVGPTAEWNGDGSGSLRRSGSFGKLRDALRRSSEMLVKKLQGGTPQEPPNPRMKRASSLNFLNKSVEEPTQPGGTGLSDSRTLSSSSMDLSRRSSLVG
active: vorinostat -0.348
inactive: nilotinib 0.016 | [1] 0.013 | dasatinib -0.062 | [2] 0.067 | [3] 0.041 | quisinostat -0.017 | tipifarnib 0.063 | [4] 0.012 | [5] 0.013 | [6] -0.036 | [7] 0.01 | silmitasertib -0.005 | [8] -0.061 | entospletinib 0.034
